Assay results taken from PubChem BioAssay AID602179 (National Center for Advancing Translational Sciences (NCATS), 2012).
About 360 (0.092%) of roughly 390,000 compounds were called active. The sample holds actives, similar compounds and a random draw of the others, so the mix is not that of the screen. The call rests on the fitted dose curve; in most records, active means well fitted inhibition curve with a large enough effect; inconclusive means small, poorly fitted or top-dose-only effect; inactive means no such curve, though single readings can be large or run the other way.

Molecular target: Isocitrate dehydrogenase [NADP] cytoplasmic (Homo sapiens) (UniProt O75874)
Assay: qHTS for Inhibitors of mutant isocitrate dehydrogenase 1 (IDH1): qHTS; further: nearly all actives have a fitted effect of over 65% in size
Conditions: IDH1-R132H enzyme, NADPH consumption, diaphorase/resazurin fluorescence; series mostly up to 76.6 µM
Description: Unbiased genomic sequencing for 22 glioma genomes found recurrent mutation of isocitrate dehydrogenase 1 (IDH1) on chromosome 2q33-a gene encoding the cytosolic isoform of IIDH1associated with the tricarboxylic acid cycle (TCA) that catalyzes the oxidative decarboxylation of isocitrate, yielding alpha-ketoglutarate and CO2 via NADP+ to NADPH conversion. Subsequent studies confirmed the recurrent IDH mutations in up to 70% of secondary gliomas and in 10% of AML cases. […] This in effect defines IDH1 as an oncogene, and provides an extraordinary opportunity to discover chemical probes against mutant IDH1 that may translate into much needed new therapies for glioma and AML patients. […] NIH Chemical Genomics Center [NCGC] NIH Molecular Libraries Probe Centers Network [MLPCN] MLPCN Grant: DA032129 Assay Submitter (PI): Lenny Dang, Agios Pharmaceuticals
IDH1-R132H (0.5 ug/mL) was dispensed into black, solid-bottom 1536-well plates at 3 uL/well in 20 mM Tris-HCl (pH 7.5), 150 mM NaCl, 10 mM MgCl2, 4 mM beta-ME, and 0.05% protease-free BSA. Then, 23 nL of compounds or DMSO were delivered to each well using a pin tool. A pre-read was run on the Viewlux to identify fluorescent compounds (540 nm excitation filter, 598 nm emission filter, bodipy mirror and 2 second exposure). After 30 minutes of incubation with compound, 3 uL of substrate mix were dispensed (0.016 mM NADPH, 2 mM alpha-KG, 20 mM Tris-HCl (pH 7.5), 150 mM NaCl, 10 mM MgCl2, and 0.05% protease-free BSA). Plates were spun for 1 min at 1000xg and incubated at room temperature for 80 min. Then 1.5 uL of each detection reagent component for the coupling system were added (0.12 mg/mL diaphorase and 0.072 mM resazurin, each in 20 mM Tris-HCl (pH 7.5), 150 mM NaCl, 10 mM MgCl2, and 0.05% protease-free BSA ) The protein, substrate and two detection components were maintained at 4 °C throughout the screen. Additionally, the substrate and resazurin reagents were protected from light. The plates were measured on an Envision plate reader for fluorescence signal using a 540 nm excitation filter and 590 nm emission filter with 10 flashes. 1x and 0x (no-enzyme) IDH1-R132H enzyme control were used to normalize %Activity of identified inhibitors; 0x enzyme values corresponded to 100% Activity (full inhibition), while 1x IDH1-R132H enzyme values were used to normalize 0%Activity (no inhibition). Concentration-response curves were fitted to the signals arising from the resulting fluorescence. The concentration-effect curves were then classified based on curve quality (r2), response magnitude and degree of measured activity, and compounds were subsequently categorized based on their curve class. […] Keywords: isocitrate dehydrogenase, IDH1, IDH1-R132H, MLSMR, MLPCN, NIH Roadmap, qHTS, NCGC
Potency means the concentration at half of the fitted maximal effect.

Sequence of Isocitrate dehydrogenase [NADP] cytoplasmic (Homo sapiens) (O75874 whole entry R132H, change not shown): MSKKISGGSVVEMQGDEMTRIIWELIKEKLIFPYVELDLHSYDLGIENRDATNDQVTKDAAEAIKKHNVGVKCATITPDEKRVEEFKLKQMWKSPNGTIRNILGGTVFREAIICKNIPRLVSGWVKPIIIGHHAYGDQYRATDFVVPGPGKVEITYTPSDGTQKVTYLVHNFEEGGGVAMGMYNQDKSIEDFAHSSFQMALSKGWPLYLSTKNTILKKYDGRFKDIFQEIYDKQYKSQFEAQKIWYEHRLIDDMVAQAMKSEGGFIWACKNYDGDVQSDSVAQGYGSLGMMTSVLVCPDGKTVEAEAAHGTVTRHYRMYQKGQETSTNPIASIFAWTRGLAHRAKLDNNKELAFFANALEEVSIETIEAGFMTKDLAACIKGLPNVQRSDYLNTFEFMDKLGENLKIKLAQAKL

Potency, inactive:
COc1ccc(-c2onc(C)c2C)cc1S(=O)(=O)NCC1CCN(Cc2cccc(F)c2)CC1
CCOc1ccc2nc(N3CCC(C(=O)Nc4cc(C)ccc4C)CC3)sc2c1
CCC(=O)Nc1cccc(C(=O)OCc2cc(=O)n3nc(CC)sc3n2)c1
CCOC(=O)C1CCN(c2ncnc3c2c(-c2ccccc2)cn3-c2ccc(C)cc2)CC1
CCOc1ccc(CNC(=O)c2ccc3c(c2)nnn3C2CCCC2)cc1
COc1ccccc1CCNC(=O)c1cccn1-c1nnc(N2CCCCC2)s1
CCOC(=O)c1cccc(NC(=O)Cn2cnc3nc4c(cc3c2=O)CCCC4)c1
O=c1[nH]cnc2c1c(-c1ccccc1)cn2-c1ccc(F)cc1
Cc1ccc(Cl)cc1NC(=O)C(C)n1nnc2sc(-c3ccccc3)cc2c1=O (stereo not given)
Cn1c(=O)nc2n(-c3ccc(Br)cc3)c3cccc(Cl)c3cc-2c1=O
Cc1cc(C)cc(OCC(=O)Nc2nc(-c3ccc(F)cc3)ns2)c1
CCc1ccccc1NC(=O)Cc1ccc(NC(=O)N2CCCCc3ccccc32)cc1
COc1cc(-c2c(-c3ccc4c(c3)OCO4)noc2C)ccc1F
CCOc1cc(C2C(C(=O)OC)=C(C)NC3=C2C(=O)c2ccccc23)ccc1O (stereo not given)
Cc1ccc(CN2CCC(CNC(=O)c3cnn(-c4ccc(C)cc4)c3C3CCN(C(=O)OC(C)(C)C)CC3)CC2)cc1
Cc1ccc(C)c(Cn2c(C)c(CNCc3ccc(F)cc3)c(C(=O)O)c2C)c1
CCn1c(=O)cc(OCC(=O)Nc2cc(Cl)c(OC)cc2OC)c2ccccc21
CCOc1cc(-c2nnc(SCC(=O)NC3CCCC3)nc2-c2ccc(OC)c(OCC)c2)ccc1OC
Cc1ccc(CNS(=O)(=O)c2ccc(C(=O)N(C)C)s2)cc1
Cc1ccc(Cl)cc1N1CCN(C(=O)c2cnc3c(-c4ccc(F)cc4)c(C)nn3c2C)CC1
COc1cccc(CNC(=O)C(NS(=O)(=O)c2ccc3nc(C)sc3c2)C(C)C)c1 (stereo not given)
CCOc1ccc(CNC(=O)Cn2cc3c(n2)-c2c(oc(C(=O)N4CCCC4)c2C)CC3)cc1
O=C(CCn1c(=O)c2sccc2n(Cc2ccc(F)cc2)c1=O)NCc1ccc2c(c1)OCO2
O=C(NCC(c1cccnc1)N1CCc2ccccc21)c1cccc(C(F)(F)F)c1 (stereo not given)
COc1ccc(C(=O)Nc2ccc(-n3nncc3-c3ccccc3)cc2)cc1OC
O=C1N(Cc2ccccc2)c2ccc(Cl)cc2C1(O)c1c[nH]c2ccccc12 (stereo not given)
COc1ccc(C)cc1NC(=O)COCc1cc(-c2cccs2)on1
O=C(NCc1ccccc1)c1ccc2c(c1)nc1n2CCCCC1
COc1cccc(-n2ccn(CC(=O)NCc3ccc(C)cc3)c(=O)c2=O)c1
CN(CC(=O)Nc1cccc(C(F)(F)F)c1)S(=O)(=O)c1cccs1
COc1ccc(Cl)cc1NC(=O)CCn1c(=O)c2cccn2c2ccccc21
CCC(=O)N1CCc2cc(S(=O)(=O)NCCC(=O)Nc3cccc(C)c3C)ccc21
Cc1ccc(C(=O)Nc2ccc(C(=O)O)cc2)cc1S(=O)(=O)Nc1ccccc1
Cc1cc(C)c2oc(C(=O)Nc3ccc(S(=O)(=O)N(C)c4ccccc4)cc3)cc(=O)c2c1
COc1ccc(CN(C(=O)CSc2nnc(-c3ccc(OC)c(OC)c3)o2)c2ccc(F)cc2)cc1
Cc1ccc(-c2nn(CCC(=O)Nc3ccc(OC(F)(F)F)cc3)c(=O)c3ccccc23)cc1
CCN(CCCNC(=O)c1cc2cc3cc(OC)ccc3nc2s1)c1ccccc1
COc1ccc(NC(=O)CSc2nccn2Cc2ccc3c(c2)OCO3)cc1
O=C(CSc1nc(=O)[nH]c2c1CCCC2)Nc1cc(C(F)(F)F)ccc1Cl
Cc1ccc(CSc2nc3cccnc3n2Cc2ccc(C(=O)NC3CC3)cc2)cc1
CCCn1c(NCc2ccccc2F)nc2ccccc21
Cn1ccc2cc(S(=O)(=O)N3CCCC(C(=O)NCc4ccccc4F)C3)ccc21 (stereo not given)
CCOC(=O)c1c(S(=O)(=O)NCC(=O)Nc2ccc(Cl)c(C(F)(F)F)c2)c(C)n(C)c1C
CCc1ccc(CNC(=O)c2cc3c(=O)n(CC)c4ccccc4c3s2)cc1
Cc1noc(/C=C/N(C)C)c1S(=O)(=O)N1CCCC(C(=O)Nc2cccc(F)c2)C1 (stereo not given)
Cc1ccc(NC(=O)CSc2nnc3[nH]c(=O)cc(C)n23)cc1Cl
COc1cc(C(=O)N2CCN(c3ccc(Nc4ccc(C)cc4)nn3)CC2)cc(OC)c1OC
COc1ccc(CNC(=O)c2cc3c(s2)-c2ccccc2OC3)cc1
CCC1(C)CC(=O)c2c(ccc3oc(C(=O)Nc4ccc(C(C)=O)cc4)c(C)c23)O1 (stereo not given)
Cc1ccc(-c2nnc(Nc3cccc(Br)c3)c3ccccc23)cc1S(=O)(=O)NCC1CCCO1 (stereo not given)
CCn1cc(C(=O)N(C)Cc2ccccc2)c(=O)c2cc(S(=O)(=O)N3CCCCCC3)ccc21
COc1cccc(CC(=O)OCC(=O)NCc2ccc3c(c2)OCO3)c1
O=C(Cn1c(=O)n(-c2ccc(F)cc2)c(=O)c2sc3ccccc3c21)NC1CCCC1
Cc1nn(-c2ccc(N3CCCCC3)nn2)c(C)c1CCC(=O)NCc1ccccc1F
CCOC(=O)c1ccc(NC(=O)CCS(=O)(=O)c2ccc(C)cc2)cc1
CN(Cc1ccccc1)c1ccc(-c2nc(-c3ccccc3)no2)cc1[N+](=O)[O-]
COc1ccc(/C=C/c2nc(C#N)c(NCc3ccc(F)cc3)o2)cc1OC
COc1ccc(NC(=O)Cn2cc(C(=O)c3ccncc3)c(=O)c3cc(C)ccc32)cc1Cl
CCC(=O)N1N=C(c2ccc(OC)cc2)CC1c1cn(-c2ccccc2)nc1-c1cccs1 (stereo not given)
O=C(Cn1c(=O)nc(-c2ccccc2)c2cc(Cl)ccc21)NCc1ccc(Cl)cc1
COc1cc2nc(SCC(=O)Nc3ccccc3F)n3nc(-c4ccccc4)nc3c2cc1OC
Cc1ccc(-c2cc(-c3coc4ccccc4c3=O)c3c(n2)-c2cc(Cl)ccc2OC3)cc1
COc1ccccc1NC(=O)C1=C(C)Nc2nc(SCC(=O)c3ccc(C)cc3)nn2C1c1ccccc1C (stereo not given)
CCOc1cccc(NC(=O)c2ccc(F)c(S(=O)(=O)N(CC)c3cccc(C)c3)c2)c1
CC(C)c1ccc(Cn2c(COc3ccccc3)nc3ccccc32)cc1
CCc1ccc(S(=O)(=O)c2nnn3c2nc(N2CCN(CC)CC2)c2sccc23)cc1
COC(=O)c1cc(NC(=O)c2cnc(SC)nc2-c2ccccc2)cc(C(=O)OC)c1
CSc1ncc(C(=O)NCc2ccccc2Cl)c(C(F)(F)F)n1
Cc1ccc2nc(-c3ccc(C)c(NC(=O)Cc4ccccc4)c3)oc2c1
COc1ccccc1NC(=O)CSc1oc(-c2ccco2)nc1S(=O)(=O)c1ccc(Br)cc1
Cc1ccc2nc(/C(C#N)=C/c3ccc(-c4ccc(C(=O)OC(C)C)cc4)o3)[nH]c2c1
COc1ccc(-c2nc(C)c(CCNC(=O)c3ccc(C(F)(F)F)cc3)s2)cc1OC
CCCN1CCN(CCCNC(=O)c2ccc3nc(Cc4ccccc4)oc3c2)CC1
CCOC(=O)c1c(C)oc2nc(C)nc(N(CC(C)C)CC(C)C)c12
COc1ccc(S(=O)(=O)NCc2cccn2Cc2cccc(C)c2)cc1
COC(=O)c1c(-c2ccsc2)oc2ccc(-c3cc(OC)c(OC)c(OC)c3)cc12
NC(=O)CSc1nc2c(oc3ccccc32)c(=O)n1Cc1ccccc1
Cc1ccc(C(=O)N2c3ncnn3C3(CCCCC3)[C@@H]3CCCC[C@@H]32)cc1
O=C(NCCc1ccc(Cl)cc1)c1ccc2nc(CCc3ccccc3)oc2c1
CCc1ccc(N(CC)C(=O)CCn2cnc3onc(-c4ccc(F)cc4)c3c2=O)cc1
COC(=O)c1sc2ncccc2c1-n1c(C)ccc1C
CCNS(=O)(=O)c1ccc(NC(=O)CSc2nc(-c3ccco3)cc(C(F)(F)F)n2)cc1
CCN(CCCNC(=O)Cn1ncc2c3ccccc3n(C)c2c1=O)Cc1ccccc1
Cc1nc2sc(C)c(C)n2c(=O)c1S(=O)(=O)NCCc1ccc(Cl)cc1
COc1ccccc1OCCCn1c(-c2ccc(Cl)cc2)nc2ccccc2c1=O
CCN(CCCCOC(=O)c1ccc(OC)c(OC)c1)C(C)Cc1ccc(OC)cc1 (stereo not given)
O=C(C1CC1)N1CCc2cc(Br)cc(S(=O)(=O)N3CCN(c4ccccc4F)CC3)c21
COc1cc(C(=O)N(Cc2ccc(C(C)C)cc2)C2CCS(=O)(=O)C2)cc(OC)c1OC (stereo not given)
Cc1nc2ccn(Cc3cccs3)c(=O)c2cc1C(=O)NCc1ccc(Cl)cc1

Potency, active:
O=[N+]([O-])/C=C/c1ccc2c(ccn2Cc2ccccc2)c1 20.7 µM
COC(=O)c1ccc(-c2c(-c3ccccc3)ncc3cc(OC)c(OC)cc23)cc1 39.8 µM
CCCNc1ncnc2c1c(-c1ccccc1)cn2-c1ccc(OCC)cc1 28.2 µM
COc1ccc(C(CCN(Cc2ccc(OC)c(OC)c2)C(=O)CCl)c2ccccc2)cc1 (stereo not given) 36.9 µM
CCCc1nc2c(c(=O)c3ccccc3n2C)c(=O)n1C1CCCCCC1 46.5 µM
COc1ccc(CNC(=O)COC(=O)C2=Cc3ccccc3OC2)cc1 52.1 µM
